These results are taken from PubChem BioAssay (NCATS).

The structures appear in SMILES notation. Where “and” joins values, the source holds several entries; their conditions need not be identical. Identical values can stand only once. Inconclusive results are not listed. Some compounds were tested as several samples or in several runs, with calls that do not always agree. Calls of active or inactive are those of the source. Unless noted, the call rests on the fitted dose curve; in most records, active means well fitted curve in the direction sought with a large enough effect; inconclusive means small, poorly fitted or top-dose-only effect, or another doubt; inactive means no such curve, though single readings can be large; an effect the other way counts as inactive or inconclusive.

A short description of assay [1]: qHTS assay for small molecule activators of the nuclear factor-kappa B (NF-kB) signaling pathway (AID 651749; active means well fitted activation curve with a large enough effect in the signal ratio; the % refers to the signal ratio; further: % of control where 0% means no effect). Conditions: NF-kB-bla ME-180 cells, beta-lactamase FRET ratio, 16 h; stronger effect = higher value. The method, boiled down:
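Beta-lactamase reporter expression, controlled by NF-kB response elements in ME-180 cells, was quantified fluorometrically via FRET disruption; cells at 2,000/well had been incubated with 23 nL test compound for 16 hr.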
A general note: Quantitative high-throughput screening tests each substance at several concentrations.

Assay [2] is described as follows: qHTS assay for small molecule disruptors of the mitochondrial membrane potential - 1 hr assay (AID 651754; calls by dose curve; further: nearly all actives have a fitted effect of over 35% in size; further: potency means the concentration at half of the fitted maximal effect). Conditions: series mostly up to 92.2 µM. Put shortly: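 Read-out: dye fluorescence at 490 nm ex/535 nm em (monomers) and 540 nm ex/590 nm em (aggregates) in HepG2 cells. Compound exposure 1 hr at 37C, followed by 30 min dye loading.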
The nature of assay [3]: qHTS assay for small molecule disruptors of the mitochondrial membrane potential - 5 hr assay (AID 651755; calls by dose curve; further: nearly all actives have a fitted effect of over 40% in size; further: potency means the concentration at half of the fitted maximal effect). Conditions: JC-1-type ratio dye; series mostly up to 92.2 µM. Put shortly:
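Seed HepG2 overnight, add compound, incubate 5 hr at 37C and 5% CO2, stain 30 min with Mito-MPS, then measure monomer (490/535 nm) and aggregate (540/590 nm) fluorescence.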

Assay [4] concerns the target Tumor necrosis factor (Homo sapiens) (UniProt P01375). Nature of the assay: qHTS assay to identify small molecules that stimulate Tumor Necrosis Factor-alpha (TNF-alpha) secretion (AID 651757; active means well fitted curve in the direction sought with a large enough effect in the signal ratio; the % refers to the signal ratio; further: 0% is about no effect). Conditions: Human cells, HTRF 665/615 ratio; series mostly up to 92.2 µM. The method, boiled down:
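THP-1 cells, 3000/well; compound 17 hrs, 37 C; add cryptate/XL665 anti-TNF-alpha antibody pair; 3 hr RT; TR-FRET (HTRF) read of secreted TNF-alpha. Quantitative HTS format.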

A short description of assay [5]: qHTS assay to identify small molecules that stimulate interleukin-8 (IL-8) secretion (AID 651758; active means well fitted activation curve with a large enough effect in the signal ratio; the % refers to the signal ratio; further: potency means the concentration at half of the fitted maximal effect; on activation: 0% is about no effect). Conditions: HTRF ratio (665/615); series mostly up to 92.2 µM. Put shortly: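 Quantitative HTS in THP-1 monocytic cells at 2000 cells per well, with 16 hrs compound incubation at 37 C. IL-8 in the medium was then quantified by HTRF immunoassay, read after 1-3 hrs at room temperature.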

Assay [6] can be described thus: qHTS assay for environmental chemicals that activate the Aryl hydrocarbon Receptor (AhR) signaling pathway (AID 651777). Further: nearly all actives have a fitted effect of over 15% in size. Further: potency means the concentration at half of the fitted maximal effect. On activation: % of control where 0% means no effect. Conditions: 1A2-DRE human hepatoma cells, luciferase, 24 h; activation: stronger effect = higher value. Put shortly:
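AhR activation is scored as a rise in luciferase from a stable DRE–CYP1A2 promoter construct in human hepatoma cells. Treatment lasts 24 hr at 37 C; detection uses One-Glo after 30 min at room temperature.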

Assay [7] addresses Peroxisome proliferator-activated receptor alpha (Homo sapiens) (UniProt Q07869). Nature of the assay: qHTS assay for small molecule agonists of the peroxisome proliferator-activated receptor alpha (PPARalpha) signaling pathway (AID 651778). Further: % of control where 0% means no effect. Conditions: PathHunter PPARalpha complementation, chemiluminescence, 6 h; stronger effect = higher value. Put shortly:
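Cells plated at 2,000/well and held overnight at 37 C, 5% CO2, then compound added by pin tool for 6 hr; after PathHunter detection reagent and 60 min at room temperature, chemiluminescence from enzyme complementation was read.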

A short description of assay [8]: qHTS for compounds that reverse cellular toxicity of Amyloid beta (A-beta) peptide in yeast: LOPAC Validation Assay (AID 720559).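 Further: plate controls were DMSO for no effect and equimolar ferric chloride plus clioquinol rescue for full effect.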 Conditions: yeast expressing A-beta; series mostly up to 46.1 µM. Put shortly:
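Medium dispensed, compounds pinned, A-beta yeast suspension added; plates held at 30 C for 48 hr; absorbance measured at 600 nm to gauge growth; values scaled between DMSO and FeCl3/clioquinol (equimolar) controls.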

The nature of assay [9]: qHTS for Activators of Parkin Expression: LOPAC Validation Assay (NLuc Reporter) (AID 720572;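 further: 0% = DMSO and 100% = positive control compound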). Conditions: Parkin promoter NanoLuc reporter cells, luminescence; series mostly up to 46.1 µM. The method, boiled down: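 Cells harboring the Parkin-promoter coincidence reporter were treated for 24 h at seven concentrations. NLuc output was measured sequentially after the FLuc channel and scaled between DMSO and positive control values.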

Chain of Tumor necrosis factor (Homo sapiens) (P01375 whole entry, looked up): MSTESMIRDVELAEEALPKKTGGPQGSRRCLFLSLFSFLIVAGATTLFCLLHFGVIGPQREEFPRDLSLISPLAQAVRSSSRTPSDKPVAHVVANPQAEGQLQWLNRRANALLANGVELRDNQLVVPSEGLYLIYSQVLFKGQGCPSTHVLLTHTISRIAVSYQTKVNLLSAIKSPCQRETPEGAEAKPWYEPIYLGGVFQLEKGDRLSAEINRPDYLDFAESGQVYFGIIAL
Chain of Peroxisome proliferator-activated receptor alpha (Homo sapiens) (Q07869 whole entry, looked up): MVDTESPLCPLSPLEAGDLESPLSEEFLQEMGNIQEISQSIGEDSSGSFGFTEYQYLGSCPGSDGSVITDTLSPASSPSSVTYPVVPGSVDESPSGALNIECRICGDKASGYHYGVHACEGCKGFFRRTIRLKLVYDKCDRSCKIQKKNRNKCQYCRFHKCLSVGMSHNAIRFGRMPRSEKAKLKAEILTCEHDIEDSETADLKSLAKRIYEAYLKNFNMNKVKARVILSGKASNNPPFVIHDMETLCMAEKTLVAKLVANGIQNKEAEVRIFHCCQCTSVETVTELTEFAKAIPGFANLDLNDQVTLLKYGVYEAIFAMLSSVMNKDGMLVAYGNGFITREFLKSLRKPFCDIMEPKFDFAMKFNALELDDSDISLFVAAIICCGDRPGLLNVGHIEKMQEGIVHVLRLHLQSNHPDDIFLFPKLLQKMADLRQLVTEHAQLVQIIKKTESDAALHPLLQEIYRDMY

`C=CCN=C=S`: the values for the activation in assay [1] and in assay [6] were -1.41% (inactive) and 0.264% (inactive), respectively. Also, the Potency entry in assay [2], in assay [3] and in assay [5] was “inactive” in each case. Also, the outcome in assay [4] was inactive. In addition, the max response in assay [7] is -1.57% (inactive).

`[O]=[Cr](=[O])([OH])[O][Cr](=[O])(=[O])[OH]`: the activation in [1] is 1.49% (inactive) and -0.838% (inactive) and 3.86% (inactive); in assay [6] it was 0.789% (inactive) and 0.878% (inactive) and -0.644% (inactive). In addition, the Potency result in assay [2], in [3] and in assay [5] was “inactive” each time. The outcome in [4] was inactive. Also, the max response in assay [7] was -2.4% (inactive) and -2.51% (inactive) and -6.59% (inactive).

Regarding `ClCC1CO1` (stereo not drawn), the activation in [1] is 0.581% (inactive); in assay [6], -0.99% (inactive). The Potency entry in [2], in assay [3] and in assay [5] was “inactive” each time. Moreover, the outcome in [4] was inactive. In addition, in assay [7], the max response was -4.69% (inactive).

In the case of `Clc1ccccc1Cl`, the values for the activation in assay [1] and in [6] were -0.0325% (inactive) and -0.403% (inactive), respectively. The Potency result in assay [2] and in assay [3] was “inactive” in each case. Moreover, in assay [4], the outcome was inactive. Besides, in assay [7], the max response was -2.32% (inactive).

As for `C[C@H]1CCC[C@H](O)CCCCCc2cc(O)cc(O)c2C(=O)O1`, the activation in [1] was -0.26% (inactive); in assay [6], -1.64% (inactive). In addition, the values for the Potency in assay [2] and in assay [3] were 33.5 µM (active) and 37.6 µM (active), respectively. Moreover, the result in assay [4] was inactive. Besides, in [7], the max response was -2.71% (inactive).

`COCC(C)N(C(=O)CCl)c1c(C)csc1C` (stereo not drawn): the activation in assay [1] is -2.83% (inactive); in assay [6] it was -1.87% (inactive). For the same compound, in [7], the max response is -3.83% (inactive).

Turning to `O=C1C[C@@H]2OCC=C3CN4CC[C@]56c7ccccc7N1[C@H]5[C@H]2[C@H]3C[C@H]46`, the activation is -1.87% (inactive) in assay [1] and 0.363% (inactive) in assay [6]. The max response in assay [7] was -1.11% (inactive).

Take `O=C1C=CC(=O)C=C1`: the activation in [1] is -1.25% (inactive); in assay [6] it was 1.56% (inactive). The Potency result in assay [2], in assay [3] and in assay [9] was “inactive” each time. Besides, the outcome in [4] and in assay [8] was inactive. Also, the max response in [7] is -5.62% (inactive).

`C#CCN1CC(=O)N(COC(=O)C2C(C=C(C)C)C2(C)C)C1=O` (stereo not drawn): the results for the activation in [1] and in [6] were 1.36% (inactive) and 3.63% (inactive), respectively. The max response in assay [7] is 0.547% (inactive).

Take `C[C@]12CCC(=O)C[C@@H]1CC[C@@H]1[C@@H]2CC[C@]2(C)[C@@H](O)CC[C@@H]12`: the activation in [1] is 1.2% (inactive) and 0.597% (inactive); in assay [6], -0.925% (inactive) and -0.613% (inactive). Further, the result in [4] was inactive. Also, the max response in assay [7] is -1.24% (inactive) and 0.0043% (inactive).

For `ClC=C(Cl)Cl`, the activation in assay [1] was -0.987% (inactive) and 0.875% (inactive); in assay [6] it was 3.37% (inactive) and -2.62% (inactive). The Potency entry in assay [2] and in assay [3] was “inactive” in each case. Moreover, in assay [4], the outcome was inactive. Further, in [7], the max response was -8.59% (inactive) and -1.74% (inactive).

On to `O=C(O)C(Cl)(Cl)Cl`, for which the Potency entry in assay [2], in assay [3] and in [5] was “inactive” throughout. Moreover, the outcome in assay [4] was inactive. Also, the max response in [7] is 3.26% (inactive) and -0.682% (inactive).

As to `O=C/C=C/c1ccccc1`, the activation was -1.46% (inactive) and -0.692% (inactive) in assay [1]; 2.17% (inactive) and 1.64% (inactive) in [6]. Besides, the Potency entry in [2] and in [3] was “inactive” in each case. In addition, the outcome in [4] was inactive. Further, in [7], the max response was 0.173% (inactive) and 5.71% (inactive).

On to `[O]=[Cd]`, for which the results for the activation in assay [1] and in [6] were -0.74% (inactive) and 0.231% (inactive), respectively. The Potency entry in [2] and in [3] was “inactive” each time. Also, the result in assay [4] was inactive. The max response in assay [7] was -1.92% (inactive).

Turning to `CC(C)CCON=O`, the Potency result in assay [2], in assay [3] and in assay [5] was “inactive” in each case. For the same compound, the outcome in [4] was inactive. Further, the activation in assay [6] was -0.695% (inactive). For the same compound, the max response in [7] was -0.247% (inactive).

`N#CN`: the results for the activation in assay [1] and in assay [6] were 0.422% (inactive) and 1.29% (inactive), respectively. The max response in assay [7] was 0.0862% (inactive).

For the compound `O=Cc1ccco1`, the activation in [1] was -0.614% (inactive); in assay [6], -0.549% (inactive). For the same compound, the Potency result in assay [2] and in [3] was “inactive” each time. In assay [4], the outcome was inactive. The max response in assay [7] is -1.43% (inactive).

On to `CC(C)(C)c1cc(O)ccc1O`, for which the activation in [1] is -2.1% (inactive) and -2.15% (inactive) and -3.27% (inactive); in assay [6] it was 12.6% (inactive) and 10.4% (inactive). Further, the Potency entry in assay [2] and in assay [3] was “inactive” each time. For the same compound, in assay [4], the result was inactive. Further, the Potency result in [5] is “inactive and 66.8 µM (active)”. Moreover, the max response in assay [7] was -2.46% (inactive) and -4.08% (inactive) and -1.53% (inactive).

As for `ClC1C(Cl)C(Cl)C(Cl)C(Cl)C1Cl` (stereo not drawn), the activation was -1.15% (inactive) [middle of 4 runs] in assay [1] and 1.78% (inactive) [middle of 4 runs] in assay [6]. The max response in assay [7] was 1.56% (inactive) [middle of 4 runs].

For `CCOP(=O)(OCC)O/C(=C/Cl)c1ccc(Cl)cc1Cl`, in assay [1], the activation is -2.44% (inactive) and -1.58% (inactive). Also, in assay [6], the Potency was 50.1 µM (active) and the activation was 3.76% (inactive). Further, the max response in assay [7] was -3.2% (inactive) and -2.2% (inactive).

In the case of `ClC(Cl)(Cl)Cl`, the activation in [1] is 2.09% (inactive) and -0.921% (inactive); in [6], -0.636% (inactive) and 0.214% (inactive). Besides, the Potency entry in [2], in assay [3] and in assay [5] was “inactive” throughout. In assay [4], the outcome was inactive. Moreover, the max response in assay [7] is -1.24% (inactive) and -4.01% (inactive).
